In PubChem BioAssay AID2732 (Emory University Molecular Libraries Screening Center, 2010):
In all, about 220,000 compounds went through this assay and about 8,200 (3.7%) were called active.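 How the source made its calls: active means compounds that reduced the stress-induced luciferase reporter signal by more than about 70% of percent inhibition (limit read from the data); inactive means the rest.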 Only a selection was taken, and actives are over-represented in it overall.

Assay: blockers of ER-stress CHOP reporter expression – cell-based, unfolded protein response, luciferase reporter, primary screen (AID 2732);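 further: 0% = tunicamycin plus vehicle and 100% = wells without tunicamycin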
Details: CHO-K1 CHOP-promoter luciferase, tunicamycin-induced, 15-18 h; at 10 µM; active compounds read high

| SMILES | inhibition |
| --- | --- |
| CCCN(CCC)S(=O)(=O)c1ccc(C(=O)NNC(=O)c2cc(OC)c(OC)c(OC)c2)cc1 | 2.06% (inactive) |
| COc1cccc(NC(=O)NCc2ccc(F)cc2)c1 | 5.22% (inactive) |
| O=C(CCl)N(Cc1cccc([N+](=O)[O-])c1)c1cccc(Cl)c1 | 105% (active) |
| Cc1ccccc1-c1n[nH]c(=S)n1/N=C/c1ccc(-c2ccccc2Br)o1 | 72.8% (active) |
| CC(CNS(=O)(=O)c1ccc(Br)cc1)CN(C)C (centres undefined) | 1.82% (inactive) |
| CCOc1ccc2nc(/N=C/c3nc(-c4ccccc4)oc3O)sc2c1 | 73.9% (active) |
| O=c1c2ccccc2cnn1Cc1n[nH]c(=S)n1-c1ccccc1F | 5.73% (inactive) |
| O=C(CSc1nnc(-c2ccccn2)n1-c1ccccc1)Nc1ccc2c(c1)OCO2 | 14.5% (inactive) |
| Cc1ccc2c(c1)c1ncn(Cc3ccc(F)cc3)c(=O)c1n2C | 21.6% (inactive) |
| O=C1C(Cc2ccc(O)cc2)NC(=S)N1Cc1ccccc1 (centres undefined) | -7.09% (inactive) |
| O=C(NC1C2CC3CC(C2)CC1C3)c1ccc(N2CCNCC2)c([N+](=O)[O-])c1 (centres undefined) | -22.1% (inactive) |
| CC(Sc1nc2ccccc2c(=O)n1Cc1ccco1)C(=O)c1ccccc1 (centres undefined) | 16.2% (inactive) |
| O=C(NC1CCCCC1)c1cc(C2CC2)on1 | 1.58% (inactive) |
| Cc1ccc(NNC(=O)C2CCC2)cc1C | 6.66% (inactive) |
| Oc1ccc(/C=N/NC2=NCCCCC2)c(O)c1 | -12.1% (inactive) |
| O=C(Nc1cccc(C(F)(F)F)c1)c1cnccn1 | -10.5% (inactive) |
| CCOC(=O)c1c(NC(=O)CSc2nnc(Cc3csc(N)n3)n2C)sc(C)c1C | 4.17% (inactive) |
| COc1ccccc1OCC(=O)O/N=C(\N)c1ccccn1 | -9.1% (inactive) |
| Oc1ccc2ccccc2c1N=Nc1nccs1 | -57.9% (inactive) |
| COCCn1c(C)cc(C2=NNC(=Nc3ccc(F)cc3)SC2)c1C | -7.2% (inactive) |
| COc1ccc(NC(=O)c2cn(-c3ccccc3)nc2SC)cc1 | 14.6% (inactive) |
| CC(C)(C)NC(=O)Cn1nnc(-c2ccccc2Cl)n1 | 2.55% (inactive) |
| O=C(Nc1cc(C(F)(F)F)ccc1Cl)C(=O)N1CCCCC1 | 23.6% (inactive) |
| CC(C)n1cnc2c(Nc3cccc(Cl)c3)nc(N(CCO)CCCO)nc21 | 61.8% (inactive) |

| SMILES | inhibition |
| --- | --- |
| CSc1nc(C)nc2c1c(=O)n(C)c(=O)n2C | 11.2% (inactive) |
| O=C(Nc1ccc(Cl)cn1)Nc1cccs1 | 38.9% (inactive) |
| O=[N+]([O-])c1ccc(NCCCN2CCOCC2)c(Cl)c1 | 13% (inactive) |
| COc1ccc(C)cc1NC(=O)C(OC(=O)c1cccc(S(=O)(=O)N(C)c2ccccc2)c1)c1ccccc1 (centres undefined) | -0.27% (inactive) |
| CCn1c(CNC(=O)c2ccco2)nnc1SCC(=O)Nc1cccc(F)c1 | -0.15% (inactive) |
| Cc1ccc(S(=O)(=O)/N=C(/Nc2ccc3[nH]c(=O)[nH]c3c2)c2ccccc2)cc1 | -16.7% (inactive) |
| CC(C)(C)N1CC(c2nc3ccccc3n2Cc2ccc(F)cc2)CC1=O (centres undefined) | -17.7% (inactive) |
| C=CCn1c(SCn2nnc3ccccc3c2=O)nnc1-c1ccc(Cl)cc1 | 17.8% (inactive) |
| CN1C(=O)/C(=C/c2ccc(C(=O)NC3CCCC3)cc2)Oc2ccccc21 | 101% (active) |
| CCn1cc(C(=O)NCC2COc3ccccc3O2)c2cc(OC)c(OC)cc2c1=O (centres undefined) | 19.1% (inactive) |
| Cn1c(Cc2cccc3ccccc23)nnc1SCC(=O)N1CCN(c2cccc(Cl)c2)CC1 | 78.6% (active) |
| CCc1ccc(NC(=O)N[C@H](C(=O)O)C(C)CC)cc1 (some centres undefined) | -4.67% (inactive) |
| COCC(=O)Nc1nnc(COc2ccccc2)s1 | -20.1% (inactive) |
| COc1cc([N+](=O)[O-])ccc1NC(=O)CN1CCCC1 | -4.65% (inactive) |
| C=CS(=O)c1sc(Cl)c(N2CCOCC2)c1[N+](=O)[O-] (centres undefined) | 106% (active) |
| Nc1ccccc1Sc1ccc(C(F)(F)F)cc1[N+](=O)[O-] | -6.84% (inactive) |
| COc1ccc(-n2cnnc2SCC(=O)Nc2cccc([N+](=O)[O-])c2)cc1 | 5.96% (inactive) |
| CCOC(=O)c1[nH]c2c(c1-c1ccccc1)C(=O)CC(c1ccc(Cl)cc1)C2 (centres undefined) | 80.8% (active) |
| CSc1ccccc1NC(=O)CN(C)CC(=O)Nc1ccc(Cl)cc1[N+](=O)[O-] | 18.7% (inactive) |
| Cc1ccc(-c2nn(C(C)(C)C)c3ncnc(N)c23)cc1 | 76.5% (active) |
| Fc1ccc(Nc2nnns2)cc1 | 3.88% (inactive) |
| O=C(CN1CCN(C2CCCCC2)CC1)Nc1ccccc1N1CCCCC1 | 59.2% (inactive) |
| Cc1c(C)c(C)c2[nH]c(=S)[nH]c2c1C | 20.2% (inactive) |
| O=C(Nc1cccnc1Oc1ncnc2cc(Cl)ccc12)c1ccc(F)cc1 | -24.4% (inactive) |

| SMILES | inhibition |
| --- | --- |
| CCOC(=O)C1=C(CN2CCc3ccccc32)NC(=O)NC1c1ccc(Cl)cc1 (centres undefined) | 85.1% (active) |
| NC(=O)C1(N2CCCCC2)CCN(C(=S)Nc2ccc(Cl)cc2)CC1 | 8.9% (inactive) |
| COc1cc(SC)ccc1C(=O)Nc1cc(C)ccn1 | 37.2% (inactive) |
| CSc1ccc(NC(=O)/C=C/C(=O)O)cc1 | 6.47% (inactive) |
| FC(F)(F)c1cc(-c2ccco2)nc(NCc2ccc(Cl)cc2)n1 | 81.4% (active) |
| CCCc1ccc(OCc2ccc(C(=O)N/N=C/c3cccc([N+](=O)[O-])c3)o2)c(OC)c1 | 85.8% (active) |
| CCOC(=O)c1oc2c(CN3CCN(C)CC3)c(O)ccc2c(=O)c1-c1ccc(Br)cc1 | -10.9% (inactive) |
| Cc1c(CCC(=O)O)c(=O)oc2cc3occ(-c4ccccc4)c3cc12 | 37.1% (inactive) |
| COCCN(CCOC)S(=O)(=O)c1ccc(/C(O)=C(\C#N)c2nc3ccccc3[nH]2)cc1 | 1.37% (inactive) |
| COP1(=O)C[C@@H](O)[C@@H](O)[C@@H](COCc2ccccc2)O1 (some centres undefined) | -7.84% (inactive) |
| Cc1ccc(-c2csc(SCC(=O)Nc3cc(C)on3)n2)cc1 | 32.5% (inactive) |
| COc1ccccc1Oc1ccc(S(=O)(=O)Nc2cccnc2)cc1 | 44.6% (inactive) |
| COc1cccc(C(=O)n2ccc(-c3cccs3)n2)c1 | 17.3% (inactive) |
| COc1ccc(-c2oc3ncn(Cc4ccco4)c(=N)c3c2-c2ccc(OC)cc2)cc1 | -30.9% (inactive) |
| CCN(CC)CCn1cnc2c1c(=O)n(CCOC(=O)c1cc(OC)c(OC)c(OC)c1)c(=O)n2C | -3.64% (inactive) |
| CCOC(=O)C1=C(C)N=c2s/c(=C\C(=O)OC)c(=O)n2C1c1ccc(OC)cc1 (centres undefined) | 89.2% (active) |
| C=CC[n+]1c(-c2ccc(C)cc2)csc1NNC(=O)Nc1ccccc1 | 75.9% (active) |
| Cc1ccc(NC(=O)Nc2ccccc2)c(Br)c1 | 38.2% (inactive) |
| CCOC(=O)c1c(N)nn(C(=O)c2ccccc2)c1-c1ccccc1 | 72.5% (active) |
| CCOC(=O)c1sc2nc(SC)nc(-c3ccccc3)c2c1N | -31.5% (inactive) |
| Cc1ccc(-n2[nH]c(C)c(/C=N/N3C(=O)c4cccc5cccc(c45)C3=O)c2=O)cc1 | 36.5% (inactive) |
| O=C(Nc1nnc(SCc2c(Cl)cccc2Cl)s1)C1CCCO1 (centres undefined) | 18.8% (inactive) |
| COCc1cc(=O)[nH]c(SC)n1 | -4.77% (inactive) |
| NC(=O)NC(=O)CSc1nc2cc([N+](=O)[O-])ccc2n1-c1cccc(C(F)(F)F)c1 | 76.3% (active) |

| SMILES | inhibition |
| --- | --- |
| CC(C)Cc1nc(N2CCOCC2)c(C#N)c2c1CCC2 | 91.2% (active) |
| O=C(NNC(=S)Nc1ccc(F)cc1)[C@H]1C[C@@H]1c1ccccc1 | 5.39% (inactive) |
| COC(=O)c1ccc(NC(=O)Nc2ccc(C)cc2)cc1 | 26.6% (inactive) |
| Cc1nnc(NC(=O)CCCOc2ccccc2)s1 | 26.2% (inactive) |
| CCn1cc(C(=O)NCc2ccc3c(c2)OCO3)c2cc(OC)c(OC)cc2c1=O | 33.4% (inactive) |
| Cc1cc(C)cc(NC(=O)NC2CCN(CC(=O)Nc3cccc(Cl)c3C)CC2)c1 | 14.5% (inactive) |
| CC1(C)CCCC2=C1CC1C(=O)N(c3ccccc3)C(=O)C1C2 (centres undefined) | 12% (inactive) |
| Cc1sc2nc(CSCC(=O)Nc3c(Cl)cccc3Cl)[nH]c(=O)c2c1C | 0.31% (inactive) |
| CCOC(=O)N1CCN(C(=O)C2CCN(c3ncnc4c3sc3cccc(F)c34)CC2)CC1 | 85.7% (active) |
| CCOC(=O)c1ccc(S(=O)(=O)N(CCO)Cc2cc3cc(OC)c(OC)cc3[nH]c2=O)cc1 | 23.6% (inactive) |
| Cc1ccc(CNC(=O)CC2Sc3ccccc3NC2=O)cc1 (centres undefined) | -5.1% (inactive) |
| CC(=O)NC(Cc1ccccc1)C(=O)NC1CCN(c2ncccc2[N+](=O)[O-])CC1 (centres undefined) | 19.6% (inactive) |
| O=c1ccn(Cc2ccccc2Cl)cc1 | 68.6% (inactive) |
| CCOc1ccc(C2c3[nH]c4ccccc4c3CCN2Cc2cccn2-c2ncccn2)cc1 (centres undefined) | -20% (inactive) |
| Nc1nc(CC(=O)CSc2ccc(Cl)cc2)nc(Nc2ccc(F)cc2)n1 | 81.9% (active) |
| COc1cccc(-c2nc3cc(C)ccc3o2)c1 | 61.7% (inactive) |
| Cc1ccc(-c2csc(-c3cc(C)on3)n2)cc1 | -14.2% (inactive) |
| O=C(/C=C/Nc1ccc(S(=O)(=O)Nc2cnc3ccccc3n2)cc1)c1cccnc1 | 12.4% (inactive) |
| CC(=O)N/C(=C\c1ccc(F)cc1)C(=O)NC(Cc1ccccc1)C(=O)O (centres undefined) | 2.9% (inactive) |
| CCOC(=O)CN1CCC(c2ccccc2)CC1 | 8.89% (inactive) |
| O=C(NC1(C(F)(F)F)NC(=O)N(C2CCCCC2)C1=O)c1ccco1 (centres undefined) | 9.81% (inactive) |
| O=C(C[n+]1cc(-c2ccc(Cl)c(Cl)c2)n2c1CCC2)c1cccs1 | -8.35% (inactive) |
